According to PubChem BioAssay (NCI):
About 79,000 compounds went through this panel and 15% of them were active in at least one assay; those are over-represented in the sample as a whole. No stated cut-off is given here; in the data, active means growth inhibition above about 70%; inactive means the rest.

Tests used:
[1] = NCI Yeast Anticancer Drug Screen. Data for the rad50 strain (AID 155);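 further: 0% = growth of vehicle-only cultures of the same strain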; conditions: S. cerevisiae rad50 strain growth inhibition; at 50.0 µM; active compounds read high
Summary of the method: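 Vehicle-treated cultures provide the reference for the growth inhibition reported for compound-exposed, repair-deficient yeast.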

[2] = NCI Yeast Anticancer Drug Screen. Data for the mec2-1 strain (AID 157); conditions: S. cerevisiae mec2-1 strain, at 50.0 µM, active compounds read high
Summary of the method: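 Using mec2-1 yeast: add compound, measure growth, express inhibition versus vehicle-treated cultures.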

[3] = NCI Yeast Anticancer Drug Screen. Data for the sgs1 mgt1 strain (AID 161);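 further: 0% = growth of cultures given vehicle only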; conditions: S. cerevisiae sgs1 mgt1 strain, at 50.0 µM, active compounds read high
Summary of the method: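 Yeast cells carrying a defined DNA-repair defect were exposed to test compounds. Growth inhibition was measured relative to vehicle-treated controls.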

[4] = NCI Yeast Anticancer Drug Screen. Data for the cln2 rad14 strain (AID 165);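 further: 0% = growth equal to vehicle treated cultures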; conditions: S. cerevisiae cln2 rad14 strain, at 50.0 µM, active compounds read high
Summary of the method: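 Yeast strain cln2 rad14, bearing defects in cell cycle control and DNA repair, serves as the test system; values reflect growth inhibition compared with vehicle.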

[5] = NCI Yeast Anticancer Drug Screen. Data for the bub3 strain (AID 167); conditions: S. cerevisiae bub3 mutant strain, at 50.0 µM, active compounds read high
Summary of the method: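 Mutant yeast screening strain plus compound; vehicle-treated cultures serve as the 0% inhibition reference.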

[6] = NCI Yeast Anticancer Drug Screen. Data for the mlh1 rad18 strain (AID 175); conditions: S. cerevisiae mlh1 rad18 strain growth inhibition; at 50.0 µM; active compounds read high
Summary of the method: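 Steps: expose repair-defective yeast to compound; measure growth; express inhibition against vehicle-treated controls.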

Measured: growth inhibition

CCOC(=O)c1nnc(C)[nH]c1=O
inactive: [1] 13.4% | [2] -5.5% | [3] -14.5% | [4] -43.9% | [5] -2.8% | [6] 15%

CCOC(=O)C(CC)(C(=O)OCC)C(C)C
inactive: [1] 15.6% | [2] 30.4% | [3] -17.9% | [4] -28.1% | [5] -9.95% | [6] -6.8%

C=CCNc1ccc(Cl)cc1Cl
inactive: [1] -3.5% | [2] -6.25% | [3] -21.9% | [4] -54.4% | [5] -8.75% | [6] 12.6%

CCOC(=O)C1=C(C)N(NC(N)=O)C2(N)N(NC(N)=O)C(C)=C(C(=O)OCC)C12C#N (stereo not given)
inactive: [1] -6.95% | [2] 21.9% | [3] 17.6% | [4] 4.3% | [5] 10.6% | [6] -12.1%

CC(=O)CC(=O)CC(C)C.CC(=O)CC(=O)CC(C)C.[Cu]
inactive: [1] 17.2% | [2] 17.5% | [3] 6.25% | [4] -16.1% | [5] -3.2% | [6] 37.7%

COc1ccc(C(=N)c2ccccc2C)cc1
inactive: [1] 8% | [2] -8.65% | [3] 6.05% | [4] 1.65% | [5] 8.5% | [6] -8.4%

CC1CN=C(N(Cc2ccccc2)C(=O)Nc2ccc(Cl)c(Cl)c2)S1 (stereo not given)
inactive: [1] -4.25% | [2] 27.9% | [3] -0.35% | [4] 26.7% | [5] -0.65% | [6] 0.35%

NC(N)=NC(N)=Nc1ccc(N=C(N)N=C(N)N)cc1
inactive: [1] 3.55% | [2] -12.7% | [3] -6.2% | [4] -0.75% | [5] 10.2% | [6] -1.3%

C=C1CC2(CCC3C4CC=C5CC(O)CCC5(C)C4CCC32C)OC1=O (stereo not given)
inactive: [1] 2.9% | [2] 11.7% | [3] 6.45% | [4] 46.3% | [5] 8.15% | [6] 15.2%

C=C1C(=O)OC2C1C(OC(=O)/C(C)=C/C)CC1(C)C(=O)CCC(=C)C21 (stereo not given)
inactive: [1] 38.3% | [2] 47% | [3] 52.8% | [4] 44.1% | [5] 52.8% | [6] 63.6%

CCN(CC)C1C(=O)NC1C#Cc1ccccc1 (stereo not given)
inactive: [1] 19% | [2] 6.5% | [3] 7.05% | [4] 5.95% | [5] 7.6% | [6] 15.6%

CCCCCCCC(=O)OCC1OC(n2cc(F)c(=O)[nH]c2=O)C(NC(=O)OCc2ccccc2)C(OC(=O)CCCCCCC)C1O (stereo not given)
inactive: [1] 20.2% | [2] 4.05% | [3] 13.4% | [4] 14.3% | [5] 0.35% | [6] 38.3%

COC(=O)c1cc(=O)c2scc(C)[n+]2[nH]1
inactive: [1] -5.4% | [2] -10.8% | [3] 18.9% | [4] 9.55% | [5] -3.05% | [6] -5.3%

O=C(O)COc1cccc2ccccc12
inactive: [1] 5.25% | [2] -18.6% | [3] -0.7% | [4] -24.6% | [5] 1.75% | [6] 14.7%

Nc1ccnc(Sc2ncccc2[N+](=O)[O-])n1
inactive: [1] 1.2% | [2] -8.15% | [3] -5.75% | [4] -47.8% | [5] 7.8% | [6] 1.3%

Cc1ccc(NC=O)cc1NC=O
inactive: [1] 37.6% | [2] -1.4% | [3] 9.5% | [4] -27.1% | [5] 4.2% | [6] 15.9%

CCC1(CN(C)C)CC/C(=C\c2ccc(OC)cc2)C1=O (stereo not given)
inactive: [1] 8.8% | [2] 4.1% | [3] -9.2% | [4] -6.1% | [5] -5.8% | [6] 27.3%

COc1ccc(NC(=O)/C(Cc2nc3ccccc3[nH]c2=O)=N\O)c(OC)c1
inactive: [1] -1.85% | [2] -9.4% | [3] -5.1% | [4] 0.7% | [5] -4.85% | [6] -13.7%

Cc1ccc2c(-c3ccc4ccccc4c3)c3ccccc3cc2c1
inactive: [1] 7.7% | [2] -10.2% | [3] -2.8% | [4] -12.6% | [5] -2.35% | [6] -40.5%

CC(C)(C)CC(C)(C)c1cc2c(O)c(c1)Cc1cc(C(C)(C)CC(C)(C)C)cc(c1O)Cc1cc(C(C)(C)CC(C)(C)C)cc(c1O)Cc1cc(C(C)(C)CC(C)(C)C)cc(c1O)Cc1cc(C(C)(C)CC(C)(C)C)cc(c1O)Cc1cc(C(C)(C)CC(C)(C)C)cc(c1O)C2
inactive: [1] 7.4% | [2] 3.05% | [3] 18.4% | [4] 18.9% | [5] 4.95% | [6] 9.55%
